PubChem BioAssay (EPA / NIEHS)
Records with an inconclusive call do not appear. Activity calls are given as the source filed them. Rule for the calls, unless noted: active = hit-call score of the fitted dose curve at least 0.9, where 1 is the maximum; inconclusive = response in the unintended direction; inactive = score below 0.9.

Columns and labels:
[1] = TOX21_p53_BLA_p2_viability: Viability Assessment in the Tox21 HCT-116 p53 Agonism Beta-lactamase Assay, Phase 2 (AID 2283591);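 note: actives lower the ATP signal meaning cytotoxicity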
Summary of the method: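 HCT116 p53-bla cells, 4000/well, dosed after 5 h plating (217-fold dilution of DMSO stocks) and incubated 16 h at 37C. Viability taken as cellular ATP by CellTiter-Glo luminescence after 30 min RT; signal loss marks cytotoxicity.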

[2] = TOX21_p53_BLA_p3_viability: Viability Assessment in the Tox21 HCT-116 p53 Agonism Beta-lactamase Assay, Phase 3 (AID 2283593)
Summary of the method: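 HCT116 cells, 4000/well, dosed 5 h after plating by pin transfer (217-fold dilution from DMSO stock) and incubated 16 h at 37C, 5% CO2. Viability read as ATP luminescence with CellTiter-Glo after 30 min at room temperature.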

[3] = target: Cellular tumor antigen p53 (Homo sapiens) (UniProt P04637); test: TOX21_p53_BLA_p3_ratio: Tox21 HCT-116 p53 Agonism Beta-lactamase Assay, Ratio, Phase 3 (AID 2283596)
Chain of Cellular tumor antigen p53 (Homo sapiens) (P04637 whole entry, looked up): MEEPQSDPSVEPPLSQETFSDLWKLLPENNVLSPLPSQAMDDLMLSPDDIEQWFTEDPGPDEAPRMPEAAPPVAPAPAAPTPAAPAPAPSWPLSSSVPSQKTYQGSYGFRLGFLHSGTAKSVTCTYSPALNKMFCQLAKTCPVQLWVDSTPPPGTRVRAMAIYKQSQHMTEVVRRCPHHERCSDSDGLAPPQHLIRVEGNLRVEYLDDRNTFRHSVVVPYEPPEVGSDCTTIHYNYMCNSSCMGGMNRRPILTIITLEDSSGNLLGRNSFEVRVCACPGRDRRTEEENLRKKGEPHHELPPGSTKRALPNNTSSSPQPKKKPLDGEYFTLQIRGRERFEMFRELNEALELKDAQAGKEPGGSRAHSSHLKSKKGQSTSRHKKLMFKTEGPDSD
Summary of the method: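 HCT116 p53-bla cells (4000/well) given compound in DMSO (217-fold dilution) after 5 h, incubated 16 h at 37C. CCF4-AM substrate 2 h at room temperature; 460/530 nm emission ratio, gain fitted against DMSO.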

[4] = target: Cellular tumor antigen p53 (Homo sapiens) (UniProt P04637); test: TOX21_p53_BLA_p5_ratio: Tox21 HCT-116 p53 Agonism Beta-lactamase Assay, Ratio, Phase 5 (AID 2283599)
Summary of the method: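 HCT-116 p53-bla cells (4000/well) plated 5 h, dosed with compound (217-fold DMSO dilution) for 16 h at 37 C; CCF4-AM substrate 2 h at room temperature. Activity is the 460/530 nm emission ratio (405 nm excitation), fitted in gain-of-signal direction versus DMSO.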

[5] = TOX21_p53_BLA_p5_viability: Viability Assessment in the Tox21 HCT-116 p53 Agonism Beta-lactamase Assay, Phase 5 (AID 2283600)
Summary of the method: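 After the 460/530 nm beta-lactamase measurement, the wells received an ATP-detection luciferase reagent; signal was read 30 min later at RT. Compound treatment lasted 16 h on cells pre-incubated 5 h post-seeding.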

[6] = target: Cellular tumor antigen p53 (Homo sapiens) (UniProt P04637); test: TOX21_p53_BLA_p4_ratio: Tox21 HCT-116 p53 Agonism Beta-lactamase Assay, Ratio, Phase 4 (AID 2283601)
Summary of the method: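 HCT-116 p53 beta-lactamase reporter cells (4000/well) preincubated 5 h, then compound (217-fold dilution of DMSO stock) for 16 h at 37C. CCF4-AM substrate added 2 h at room temperature; 460/530 nm emission ratio fitted upward versus DMSO.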

[7] = TOX21_p53_BLA_p4_viability: Viability Assessment in the Tox21 HCT-116 p53 Agonism Beta-lactamase Assay, Phase 4 (AID 2283597);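 note: hits lower the luminescence signal meaning cytotoxicity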
Summary of the method: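 Following a 16 h exposure at 37C, the treated HCT116 wells were first read for the FRET ratio. They were then lysed with CellTiter-Glo, and ATP luminescence was recorded after 30 min at room temperature.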

[8] = TOX21_PR_BLA_Followup_Agonist_viability: Viability Assessment in the Tox21 HEK293 Progesterone Receptor (PR) Agonism Beta-lactamase Follow-Up Assay (AID 2283935);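 note: signal loss means lower viability so actives are cytotoxic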
Summary of the method: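 PR-UAS-bla HEK293T cells in 2% charcoal-stripped FBS medium, plated 6 hr before compound addition, exposed 16 hr at 37C. Viability read by CellTiter-Glo ATP luminescence after 30 min at room temperature, in the same wells as the beta-lactamase readout.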

[9] = TOX21_PR_BLA_Followup_Antagonist_viability: Viability Assessment in the Tox21 HEK293 Progesterone Receptor (PR) Antagonism Beta-lactamase Follow-Up Assay (AID 2283936);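 note: hits lower the luminescence signal meaning cytotoxicity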
Summary of the method: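 PR-UAS-bla HEK293T cells (3,000/well, 2% charcoal-stripped FBS) given compound plus R5020 agonist, 16 h at 37C. CellTiter-Glo added after bla read, 30 min at room temperature; luminescence loss indicates cytotoxicity.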

PGR (gene 5241) = PGR (gene 5241) (UniProt P06401); test: TOX21_PR_LUC_Followup_Antagonist: Tox21 HEK293 Progesterone Receptor (PR) Antagonism Luciferase Follow-Up Assay (AID 2283938);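 note: curve fitted upward as signal gain over DMSO baseline despite antagonist label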
Chain of PGR (gene 5241) (P06401 whole entry, looked up): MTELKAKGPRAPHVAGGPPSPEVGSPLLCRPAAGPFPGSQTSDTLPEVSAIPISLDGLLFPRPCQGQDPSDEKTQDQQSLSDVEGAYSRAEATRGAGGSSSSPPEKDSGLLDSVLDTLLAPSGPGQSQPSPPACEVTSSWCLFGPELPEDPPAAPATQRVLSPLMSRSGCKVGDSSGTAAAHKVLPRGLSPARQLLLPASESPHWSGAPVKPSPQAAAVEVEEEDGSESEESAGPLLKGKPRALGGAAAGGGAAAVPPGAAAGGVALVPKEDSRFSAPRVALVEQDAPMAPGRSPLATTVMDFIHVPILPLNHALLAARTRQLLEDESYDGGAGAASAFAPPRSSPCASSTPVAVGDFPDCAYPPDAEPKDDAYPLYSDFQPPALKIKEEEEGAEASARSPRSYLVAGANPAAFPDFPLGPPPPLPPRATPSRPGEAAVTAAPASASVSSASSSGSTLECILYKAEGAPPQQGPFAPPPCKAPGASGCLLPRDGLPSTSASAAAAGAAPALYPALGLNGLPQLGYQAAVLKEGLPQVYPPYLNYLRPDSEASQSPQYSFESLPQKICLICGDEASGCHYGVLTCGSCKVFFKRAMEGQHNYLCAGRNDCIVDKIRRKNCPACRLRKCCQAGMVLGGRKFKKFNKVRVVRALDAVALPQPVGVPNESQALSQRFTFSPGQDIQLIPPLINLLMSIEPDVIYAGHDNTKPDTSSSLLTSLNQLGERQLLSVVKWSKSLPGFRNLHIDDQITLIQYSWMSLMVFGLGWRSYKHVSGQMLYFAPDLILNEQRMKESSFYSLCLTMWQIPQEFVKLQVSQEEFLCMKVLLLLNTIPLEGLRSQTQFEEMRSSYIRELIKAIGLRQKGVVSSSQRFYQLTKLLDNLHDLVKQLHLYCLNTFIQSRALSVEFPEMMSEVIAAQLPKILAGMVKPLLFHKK
Summary of the method: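 Luminescence from ONE-Glo was measured 30 min after reagent addition, following 16 h exposure of HEK293-PR-A-luc cells (3,000/well, plated 5 h earlier) to DMSO-dissolved compounds at 37C; DMSO served as baseline.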

[10] = TOX21_PR_LUC_Followup_Antagonist_viability: Viability Assessment in the Tox21 HEK293 Progesterone Receptor (PR) Antagonism Luciferase Follow-Up Assay (AID 2283940)
Summary of the method: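 HEK293-PR-A-luc cells kept in charcoal-stripped FBS medium were plated 5 h before compound addition, then exposed 16 h at 37C; viability read as cellular ATP by luciferase luminescence, loss of signal indicating cytotoxicity.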

[11] = TOX21_PR_LUC_Followup_Agonist_viability: Viability Assessment in the Tox21 HEK293 Progesterone Receptor (PR) Agonism Luciferase Follow-Up Assay (AID 2283941);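 note: loss of signal means cytotoxicity so actives lower viability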
Summary of the method: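 HEK293-PR-A-luc cells, kept in 10% charcoal-stripped FBS medium, were treated with compounds for 16 h at 37C. Viability read as cellular ATP by luciferase-coupled luminescence; loss of signal indicates cytotoxicity.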

[12] = CCTE_Harrill_HTTr_Viability_MCF7: CCTE's 6-hour Cell Viability Assessment for the High-Throughput Transcriptomics (HTTr) Platform, in MCF-7 cells cultured in DMEM + 10% fetal bovine serum, Harrill Lab (AID 2284010; active = hit-call score of the fitted dose curve at least 0.9, where 1 is the maximum; inactive = score below 0.9)
Summary of the method: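 MCF-7 cells in DMEM + 10% FBS, 384-well, exposed 6 h to an eight-point dilution series. Membrane integrity scored by high-content imaging of propidium iodide exclusion; bidirectional fit versus DMSO.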

[13] = CCTE_Harrill_HTTr_Apoptosis_MCF7: CCTE's 6-hour Apoptosis Assessment for the High-Throughput Transcriptomics (HTTr) Platform, in MCF-7 cells cultured in DMEM + 10% fetal bovine serum, Harrill Lab (AID 2284011; active = hit-call score of the fitted dose curve at least 0.9, where 1 is the maximum; inactive = score below 0.9)
Summary of the method: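 High-content imaging of CellEvent Caspase 3/7 Green signal follows a six-hour exposure, with eight concentrations per chemical. MCF-7 cells grown in DMEM plus 10% fetal bovine serum; activity fitted in both directions against DMSO.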

[14] = CCTE_Harrill_HTTr_CellCount_MCF7: CCTE's Cell Proliferation Assessment for the High-Throughput Transcriptomics (HTTr) Platform, Harrill Lab (AID 2284012);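 note: cells exposed to compound for six hours; intended direction is loss of nuclei count meaning fewer cells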
Summary of the method: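 MCF7 cells exposed 6 hours to an eight-point dilution series; Hoechst-stained nuclei counted by high-content imaging. Bidirectional curve fitting against DMSO baseline.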

Measured: AC50

CC(=O)OC(C)=O
inactive: [1] | [2] | [3] | [4] | [5]

CO[C@H]1C[C@H](O[C@H]2[C@H](C)[C@@H](O[C@@H]3O[C@H](C)C[C@H](N(C)C)[C@H]3OC(C)=O)[C@@H](C)C[C@]3(CO3)C(=O)[C@H](C)[C@@H](OC(C)=O)[C@@H](C)[C@@H](C)OC(=O)[C@@H]2C)O[C@@H](C)[C@@H]1OC(C)=O
inactive: [1] | [2] | [3] | [4] | [5]

CSCCC(N)C(=O)O (stereo not given)
inactive: [1] | [2] | [3] | [4] | [6]

O=C(O)c1ccccc1Cl
inactive: [1] | [2] | [3] | [4] | [5] | [6]

COc1ccc(CCN(C)CCCC(C#N)(c2cc(OC)c(OC)c(OC)c2)C(C)C)cc1OC (stereo not given)
inactive: [1] | [2] | [3] | [7] | [5] | [6]

CC(=O)OCC(=O)[C@@]1(OC(C)=O)[C@@H](C)C[C@H]2[C@@H]3C[C@H](F)C4=CC(=O)C=C[C@]4(C)[C@@]3(F)[C@@H](O)C[C@@]21C
inactive: [1] | [2] | [3] | [7] | [5] | [8] | [9] | PGR (gene 5241)

Cc1cccc(C)c1NC(=O)CN1CCN(CCCC(c2ccc(F)cc2)c2ccc(F)cc2)CC1
inactive: [1] | [2] | [3] | [7] | [6]

CCOC(=O)Cc1ccc(-c2ccccc2)cc1
inactive: [1] | [2] | [3] | [7] | [5]

Cc1cccc(Oc2ccccc2)c1
inactive: [1] | [2] | [3] | [7] | [6]

CN1CCN(C2Cc3ccccc3Sc3ccc(Cl)cc32)CC1 (stereo not given)
active: [1] 34.4 µM | [2] 34.5 µM | [7] 34.3 µM
inactive: [3] | [5] | [6]

NCC1CCC(C(=O)O)CC1 (stereo not given)
inactive: [1] | [2] | [3] | [4] | [6]

COc1ccccc1OCC(O)CN1CCN(CC(=O)Nc2c(C)cccc2C)CC1 (stereo not given)
inactive: [1] | [2] | [3] | [7] | [6]

NS(=O)(=O)c1cc2c(cc1C(F)(F)F)NC(Cc1ccccc1)NS2(=O)=O (stereo not given)
inactive: [1] | [2] | [3] | [4] | [5] | [6]

COc1cc(OC)cc(OC)c1
inactive: [1] | [2] | [3] | [4] | [5] | [6]

CNC(=O)CN(CCN(CCN(CC(=O)[O-])CC(=O)NC)CC(=O)[O-])CC(=O)[O-].O.[Gd+3]
inactive: [1] | [2] | [3] | [7] | [5] | [6]

Nc1ccccc1S(=O)(=O)c1ccccc1
inactive: [1] | [2] | [3] | [4] | [5] | [6] | [8] | PGR (gene 5241) | [10] | [11]

CCCCOc1cc(C(=O)NCCN(CC)CC)c2ccccc2n1
inactive: [1] | [2] | [3] | [7] | [6]

C[n+]1ccccc1/C=N/O
inactive: [1] | [2] | [3] | [5]

CN(C)CCOC1=Cc2ccccc2Sc2ccc(Cl)cc21
active: [7] 35.4 µM
inactive: [1] | [2]

COC(OC)OC
inactive: [1] | [2] | [3] | [6]

COc1ccc([C@@H]2Sc3ccccc3N(CCN(C)C)C(=O)[C@@H]2OC(C)=O)cc1
inactive: [1] | [5] | [6] | [12]
active: [2] 38.8 µM | [3] 43.6 µM

C=CCCC
inactive: [1] | [2] | [7] | [4] | [5]

COCCCOc1cc(C[C@@H](C[C@H](N)[C@@H](O)C[C@H](C(=O)NCC(C)(C)C(N)=O)C(C)C)C(C)C)ccc1OC
inactive: [1] | [2] | [7] | [4] | [5]

O=[N+]([O-])c1ccc(F)cc1F
inactive: [1] | [2] | [7] | [4] | [5]

COc1ccc2[nH]c(S(=O)Cc3ncc(C)c(OC)c3C)nc2n1 (stereo not given)
inactive: [1] | [2] | [3] | [6]

CCCCCCc1ccc(-c2ccc(C#N)cc2)cc1
inactive: [1] | [2] | [7]

CCC[C@H](N[C@@H](C)C(=O)N1[C@H](C(=O)O)C[C@@H]2CCCC[C@@H]21)C(=O)OCC
inactive: [1] | [2] | [3] | [5] | [6] | [12] | [13] | [14]

CCCc1nn(C)c2c(=O)[nH]c(-c3cc(S(=O)(=O)N4CCN(C)CC4)ccc3OCC)nc12
inactive: [1] | [2] | [3] | [5]
